# Measured values published in PubChem BioAssay (NCATS).
# Inconclusive results are not listed. Entries that show only a call come without a potency. Activity calls are given as the source filed them. Unless noted, the call rests on the fitted dose curve.
# Experiments:
# [1] = Primary qHTS for inhibitors of MERS-S pseudo-typed particle cell entry (AID 1479149); further: nearly all actives have a fitted effect of over 60% in size; further: potency means the concentration at half of the fitted maximal effect
# [2] = Primary qHTS for Vero E6 cytotoxicity: counterscreen for inhibitors of SARS-S pseudo-typed particle cell entry (AID 1479150)
# [3] = Primary qHTS for inhibitors of La Crosse Virus (LACV) - induced cell death in SH-SY5Y cells (AID 1508616; active means well fitted curve in the direction sought with a large enough effect; an effect the other way counts as inactive or inconclusive;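 further: top concentration of the series differs between compounds; higher means more rescue of cells from virus-induced death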)
# Summary of the method: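 Rescue of virus-induced death was read as ATPLite luminescence after 6 days at 37C, scaled between DMSO wells with LACV and without virus. Cells were SH-SY5Y, 6000/well, infected at 0.01 MOI after compound addition.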
# [4] = target: Calcium and integrin-binding protein 1 (Homo sapiens) (UniProt Q99828); experiment: Primary qHTS for Identification of Calcium Integrin Binding Protein 1 (CIB1) Competitor (AID 1508620; active means well fitted curve in the direction sought with a large enough effect; an effect the other way counts as inactive or inconclusive; further: potency means the concentration at half of the fitted maximal effect)
# Calcium and integrin-binding protein 1 (Homo sapiens), sequence (Q99828 whole entry, looked up): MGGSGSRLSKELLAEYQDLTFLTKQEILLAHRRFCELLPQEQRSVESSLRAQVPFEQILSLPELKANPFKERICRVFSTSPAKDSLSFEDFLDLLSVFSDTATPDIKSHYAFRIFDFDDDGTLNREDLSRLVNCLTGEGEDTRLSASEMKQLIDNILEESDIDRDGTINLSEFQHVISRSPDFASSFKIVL
# Summary of the method: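 Fluorescence polarization competition: GST-tagged CIB1 (1 uM final) preincubated with compound 15 min at room temperature, then FITC-labelled alphaIIb peptide (100 nM final) added. After 15 min at room temperature, polarization read at Ex 480/Em 540.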
# [5] = Primary qHTS for Huh7 cytotoxicity: counterscreen for inhibitors of MERS-S pseudotyped particle cell entry (AID 1479147)
# [6] = Confirmatory qHTS for VERO E6 Cytotoxicity Assay: Counterscreen for SARS-CoV-2 CPE Assay (AID 1508605); further: series mostly up to about 20 µM; nearly all actives have a fitted effect of over 60% in size
# [7] = A High-Content qHTS Against Drug Library for the Identification of Small Molecules that Inhibit DYT1 Early Onset Primary Dystonia-Associated Cell Pathology (AID 1645839); further: series mostly up to about 46 µM
# Summary of the method: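 Cells were seeded and left for 24 h, then dosed with compound alongside tetracycline induction of mutant EGFP-TorsinA. They were incubated for 48 h, fixed in 4% paraformaldehyde, permeabilized and imaged for mislocalization (%pathology) and cell count.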
# [8] = Primary qHTS for small molecule stabilizers of the endoplasmic reticulum resident proteome: Secreted ER Calcium Modulated Protein (SERCaMP) assay (AID 1508630; active means well fitted curve in the direction sought with a large enough effect; an effect the other way counts as inactive or inconclusive)
# Summary of the method: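 The SH-SY5Y reporter protocol was run at 3 concentrations up to 38.3 uM (primary) or 11 concentrations (follow-up): 16 h compound, 100 nM thapsigargin for 4 h, then extracellular luciferase luminescence.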
# [9] = Confirmatory qHTS for activators (rescue) of SARS-CoV-2 Cytopathic Effect (CPE) (AID 1508606); settings: Vero E6 SARS-CoV-2 CPE rescue, viability luminescence; further: potency means the concentration at half of the fitted maximal effect; nearly all actives have a fitted effect of over 70% in size
smiles,measurement,setting,value
CC(=O)S[C@@H]1CC2=CC(=O)CC[C@]2(C)[C@H]2CC[C@@]3(C)[C@@H](CC[C@@]34CCC(=O)O4)[C@H]12,Potency,[1],inactive
same,Potency,[2],inactive
O=C(Nc1ccc(Br)cc1)c1cc(Br)cc(Br)c1O,outcome,[3],inactive
same,Potency,[4],inactive
CNCCCC12CCC(c3ccccc31)c1ccccc12,Potency,[5],inactive
same,Potency,[2],inactive
same,Potency,[6],inactive
O=C(O)c1ccc(=O)[nH]c1,outcome,[3],inactive
same,Potency,[4],inactive
same,outcome,[7],inactive
Nc1ncn([C@H]2C[C@H](O)[C@@H](CO)O2)c(=O)n1,Potency,[5],inactive
same,Potency,[2],inactive
NC1=NC(=O)C(c2ccccc2)O1 (centres undefined),outcome,[3],inactive
same,Potency,[4],inactive
same,Potency,[8],inactive
same,outcome,[7],inactive
N#Cc1ccc2c(c1)N(CCCN1CCC(O)CC1)c1ccccc1S2,Potency,[5],inactive
same,Potency,[2],inactive
same,Potency,[6],inactive
same,Potency,[9],11.2 µM (active)
CC(C)(C)CC(C)(C)c1ccc(OCCOCC[N+](C)(C)Cc2ccccc2)cc1,Potency,[5],inactive
same,Potency,[2],inactive
CN(C)c1ccc2nc3ccc(=[N+](C)C)cc-3sc2c1,Potency,[1],7.08 µM (active)
CN(C)CCc1c[nH]c2cccc(OP(=O)(O)O)c12,outcome,[3],inactive
same,Potency,[4],inactive
OCCN1CCN(CC/C=C2/c3ccccc3Sc3ccc(C(F)(F)F)cc32)CC1,Potency,[2],inactive
CC(=O)[C@H]1CC[C@H]2[C@@H]3C=CC4=CC(=O)CC[C@@]4(C)[C@@H]3CC[C@]12C,Potency,[5],inactive
same,Potency,[2],inactive
CCN(CC)C(=O)[C@@H]1C=C2c3cccc4[nH]cc(c34)C[C@H]2N(C)C1,Potency,[4],63.1 µM (active)
same,Potency,[8],inactive
CCN(CC)C(C)CN1c2ccccc2Sc2ccccc21 (centres undefined),Potency,[5],inactive
same,Potency,[2],inactive
COc1ccc(-c2ccc3cc(C(=O)O)ccc3c2)cc1C12CC3CC(CC(C3)C1)C2,Potency,[5],inactive
same,Potency,[2],inactive
O=C(N/N=C/c1ccc([N+](=O)[O-])o1)c1cc([N+](=O)[O-])cc([N+](=O)[O-])c1O,outcome,[3],inactive
same,Potency,[4],inactive
CN(c1nccc(=O)[nH]1)C1CCN(c2nc3ccccc3n2Cc2ccc(F)cc2)CC1,Potency,[5],inactive
same,Potency,[2],inactive
CC(=O)N1CCN(c2ccc(OC[C@H]3CO[C@](Cn4ccnc4)(c4ccc(Cl)cc4Cl)O3)cc2)CC1,Potency,[1],7.94 µM (active)
